Screening data: PubChem BioAssay, National Center for Advancing Translational Sciences (NCATS)
TGFb inhibitor = inhibitors of TGF-b signaling | AID 588855 | Potency, µM (titrated, usually from 46.1 µM), inactives show at the highest dose activity, negative = inhibition, hits mostly inhibitors | HepG2 CAGA-GFP TGF-b/SMAD3 reporter, GFP fluorescence, 18 h; TGF-beta stimulated, 500 pg/mL final | 410,000 tested, 1.2% active; further: potency means the concentration at half of the fitted maximal effect; on the % scale 0 is the no-effect control and ±100 the full control effect; nearly all actives have a fitted effect of over 65% in size
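Inhibition was scored as loss of TGF-beta-induced (500 pg/mL final, 18 hours, 37 degrees C) GFP in HEPG2 cells carrying a CAGA-GFP reporter, in DMEM with 1% FBS. Well GFP was summed per cell; Activity was normalised to unstimulated and stimulated DMSO wells, then concentration-response fitting.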
IL-1B inflam inh = inhibitors of inflammasome signaling (IL-1 beta secretion) | THP-1 LPS/ATP IL-1B secretion, AlphaLISA, 16 h; stronger effect = lower value | activity change, % at 57.5 µM | 360,000 tested, 4.7% active; in the data active means activity change below about -50%; inconclusive means mostly about -30% to -49%; further: on the % scale 0 is the no-effect control and ±100 the full control effect
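Secreted IL-1B measured by AlphaLISA bead assay after 16 h compound exposure of THP-1 cells; compounds (final up to 57.5 uM) added 1 h before LPS (250 ng/mL) and ATP (1.25 mM) stimulation; lower signal means less secretion.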
HepG2 viability = kills HepG2 cells in TGF-b inhibitor counter-screen; HepG2 CAGA-GFP viability, ATP luminescence, 18 h; Potency, µM (doses to about 46.1 µM), for inactives: top-dose activity change, negative = cytotoxicity, hits mostly cytotoxic; 410,000 tested, 0.76% active; AID 588856; further: potency means the concentration at half of the fitted maximal effect
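CellTiter-Glo luminescence gave cytotoxicity after 18 hours at 37 degrees C. The cells were HepG2 CAGA-GFP in 1% FBS DMEM, stimulated with 500 pg/mL TGF-beta after compound addition. %Activity was normalised to no-cell wells (complete cell-killing) and DMSO (no toxicity), and curves were fitted and classified.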
Giardia kill = kills Giardia lamblia | Giardia lamblia trophozoite viability | activity change, % at 7.66 µM, hits read low | 340,000 tested, 0.15% active | AID 540267; in the data active means activity change below about -80%; inconclusive means between about -30% and that limit;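 further: parasites exposed to compound for two days anaerobically before the ATP read; on the % scale 0 is the no-effect control and ±100 the full control effect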
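Killing of trophozoites was scored by loss of ATP luminescence after a 48 hrs anaerobic exposure to compounds at 37 deg C, using 100 cells per well.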
HT1080 IDH1KD tx = kills HT-1080 cells with IDH1 knockdown. Potency, µM (highest dose often 46.1 µM), inactives show top-dose activity, negative = toxicity, most hits filed as cytotoxic. HT-1080 IDH1 knockdown viability, ATP luminescence, 48 h. 360,000 tested, 2% active. AID 686971;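 further: potency means the concentration at half of the fitted maximal effect; 0% = DMSO wells and -100% = cell-free medium wells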
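CellTiter-Glo luminescence after 48 h compound exposure at 37 degrees C of IDH1-knockdown HT-1080 cells in 5% FBS RPMI. %Activity scaled between DMSO wells and cell-free media wells, with curves fitted and assigned curve classes.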
HT1080-NT tox = kills 2HG-producing HT-1080-NT fibrosarcoma cells | 360,000 tested, 1.6% active | Potency, µM (highest dose often 46.1 µM), without a hit: top-dose activity, negative = less viability, actives largely listed as cytotoxic | HT-1080-NT fibrosarcoma viability, CellTiter-Glo ATP luminescence, 48 h;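 further: NT is the 2HG producing partner of a matched IDH1 knockdown line; potency means the concentration at half of the fitted maximal effect; 0% = DMSO-treated cells and -100% = media-only wells without cells; nearly all actives have a fitted effect of over 55% in size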
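Fibrosarcoma NT cells, 750 per well in 5% FBS RPMI, were exposed to compound for 48 hours. Viability: CellTiter-Glo luminescence.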
* = called active by the depositor; ? = inconclusive; nt = no result given; ! = not active in a repeat. The list is not random: actives were taken first. Their share in the collection is about 6.5%. Unless noted, the call rests on the fitted dose curve; in most records, active means well fitted curve in the direction sought with a large enough effect; inconclusive means small, poorly fitted or top-dose-only effect, or another doubt; inactive means no such curve, though single readings can be large; an effect the other way counts as inactive or inconclusive.

SMILES	TGFb inhibitor	IL-1B inflam inh	HepG2 viability	Giardia kill	HT1080 IDH1KD tx	HT1080-NT tox
COc1ccc(CCNC(=O)CSc2nccc(=O)[nH]2)cc1OC	-1.8%	0.0	0.8%	-0.9	6.5%	3.7%
O=C(CCCN1C(=O)/C(=C/c2ccccc2Cl)SC1=S)Nc1ccccn1	?	-81.4*	-14.9%	-0.5	5.3%	-1.8%
COc1ccc(CCNC(=O)c2ccc(Nc3nc4ccccc4n4nnnc34)cc2)cc1OC	0.4%	nt	-30.9%	nt	nt	nt
Cc1ccc(C)c(NC(=O)NNC(=O)c2cc3occc3[nH]2)c1	16.4%	17.1	-42.0%	-6.9	-6.4%	5.6%
Cc1ccccc1NC(=O)/C=C/c1ccc([N+](=O)[O-])s1	7.08µM*	-102.4*	7.94µM*	15.3	3.66µM*	4.11µM*
Cc1c(NS(=O)(=O)c2cc(C(=O)NC(C)c3ccccc3)ccc2Cl)c(=O)n(-c2ccccc2)n1C (stereo not drawn)	-3.8%	-0.6	-3.0%	-3.9	-8.8%	-3.6%
Cc1cccc2nc(-c3cccnc3)c(NCCC(C)C)n12	?	-82.3*	-10.5%	-1.4	?	?
O=C1C2C3C=CC(C4CC34)C2C(=O)N1/N=C/c1ccc(-c2ccc([N+](=O)[O-])cc2)o1 (stereo not drawn)	-1.6%	0.0	-8.2%	-20.2	-5.7%	-0.6%
O=C(CCCOc1ccc(Cl)cc1)NCCc1ccccc1	-14.4%	-13.3	10.7%	14.2	2.6%	5.7%
COc1ccccc1OCCCCN1CCC(C)CC1	5.2%	7.3	0.7%	4.1	5.6%	15.8%
CCn1nc([N+](=O)[O-])c(C(C#N)c2nc3ccccc3n2C)c(Cl)c1=O (stereo not drawn)	-3.5%	-94.1*	3.6%	-2.7	?	?
CCCCNCCOc1ccccc1-c1ccccc1	0.0%	-60.3*	-29.4%	-6.2	-13.3%	-9.3%
CC(C)CCOP(=O)(c1ccc(N(C)C)cc1)C(Nc1ccccc1)c1ccc(N(C)C)cc1 (stereo not drawn)	?	?	-23.8%	1.2	-23.2%	-9.1%
COc1cccc(C(=O)Nc2c3c(nn2-c2ccc(C)cc2C)CS(=O)(=O)C3)c1OC	26.1%	nt	3.16µM*	nt	nt	nt
NC(Cc1ccc(F)cc1)c1csc(Nc2ccc(C(=O)c3ccccc3)cc2)n1 (stereo not drawn)	11.2µM*	nt	12.6µM*	nt	14.6µM*	?
CC(C)(C)c1ccc(-n2ncc3c2CCCC3NC(=O)CCC2=NNC(=O)CC2)cc1 (stereo not drawn)	-8.0%	3.7	-27.6%	nt	-6.4%	-12.6%
CC1(C(=O)NS(=O)(=O)c2cccc(F)c2)CCN1C(=O)c1ccco1 (stereo not drawn)	10.5%	9.0	2.4%	nt	15.7%	14.1%
O=[N+]([O-])c1cnc2ccccn12	-14.5%	-22.7	2.8%	-81.7*	8.7%	3.8%
Cc1onc(-c2ccccc2Cl)c1C(=O)N1CCN(C/C=C/c2ccccc2)CC1	?	-51.9*	-43.4%	-9.3	-26.4%	8.7%
C=C1CCc2c([nH]c3ccc(OCC(C)C)cc23)C1=O	5.01µM*	-98.8*	2.51µM*	-15.1	13µM*	7.31µM*
C/C(=N\NC(=O)c1ccc(Br)o1)c1cc2c(cc1NC(=O)CCC(=O)O)OCO2	-0.3%	26.1	4.8%	-4.7	5.0%	0.1%
O=[N+]([O-])c1ccc(-[n+]2ccc3ccccc3c2)c([N+](=O)[O-])c1	5.01µM*	-104.8*	12.6µM*	0.5	?	?
CN1CCc2nc(SCc3ccc(C(C)(C)C)cc3)c(C#N)cc2C1	-8.6%	-21.2	-39.6%	12.0	11.2µM*	?
COC(=O)[C@]12CCCCC=C1N(CCC1=CCCCC1)C(=O)[C@H](CC(=O)NCc1cccc3ccccc13)C2	nt	-9.2	nt	nt	16.4µM*	?
